# phage Ecoli inh = growth loss of phage-infected E. coli, primary screen, RecBCD inhibitor project, absorbance, with phage, HTS | 360,000 compounds, 0.26% hits | inhibition, % at 11.9 µM; in the data active means inhibition above about 11%
# AddAB inh = growth inhibition of E. coli expressing H. pylori AddAB, primary screen, AddAB inhibitor project, absorbance | inhibition, % at 11.9 µM | AID 435030, 2010 | 330,000 compounds, 0.29% hits; in the data active means inhibition above about 12%;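 further: 0% = vehicle wells of infected cells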
# Tat export inh = E. coli Tat export inhibitors, primary screen, MC4100, TorA-mCherry reporter, fluorescence, single point; inhibition, % at 10 µM; 340,000 compounds, 0.036% hits; AID 488895, 2010;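 active means mean replicate inhibition at least 50% and at least half of replicates individually reaching 50%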;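 further: exported cargo escapes ClpAP degradation while cytoplasmic cargo is degraded and loses fluorescence; 0% = median of neutral control wells and 100% = median of NaSCN control wells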
# E coli growth-1 = E. coli V3065 growth inhibition, primary screen, counter-screen for AddAB inhibitor project, absorbance, OD600; 330,000 compounds, 0.27% hits; 18 h; inhibition, % at 11.9 µM; AID 449728, 2010;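 active means inhibition above the campaign's mean inhibition across all tested compounds plus 3 SD, cut at about 9.9% in these data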;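 further: uninfected addAB+ strain grown without phage in ampicillin broth; 0% = DMSO wells and 100% = ciprofloxacin 0.95 µg/ml wells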
# E coli growth-2 = E. coli growth inhibition, primary screen, OD600 | Escherichia coli growth, 23 h; hits give low values | OD600 absorbance (no concentration beside the values) | 330,000 compounds, 0.21% hits | AID 1053175, 2014;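 active means OD600 absorbance below the run mean of sample wells minus 3.6 SD, in any replicate, cut at about 0.56 in these data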
# AddAB conf = growth loss of phage-infected E. coli expressing H. pylori AddAB, confirmation, AddAB inhibitor project, absorbance, E. coli V3065, T4 phage, triplicate; OD; T4 phage with gene 2 nonsense mutations; 880 compounds, 64% hits; shares compounds with AddAB inh; AID 488942, 2010; inhibition, % at 11.9 µM;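 active means mean inhibition above a set limit taken from the earlier primary screen, cut at about 13% in these data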;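 further: higher means less bacterial growth since AddAB block lets phage replicate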
# RecBCD counter = growth loss of RecBCD+ E. coli with mutant T4 phage, counter-screen for AddAB inhibitor project, absorbance, V66 E. coli | inhibition, % at 11.9 µM | OD growth | shares compounds with AddAB inh | AID 488955, 2010 | 880 compounds, 73% hits;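 active means mean inhibition above the mean of solvent-only control wells plus 3 SD, cut at about 4% in these data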;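 further: optical density read after an 18 h incubation at 37 °C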
# bact viab count = bacterial viability inhibition counter-screen, confirmation, counter-screen for AddAB inhibitor project, absorbance; shares compounds with AddAB inh; 880 compounds, 35% hits; inhibition, % at 11.9 µM; absorbance (AddAB counterscreen); in the data active means inhibition above about 25%
# * marks the source's active call; other numbers are inactive results; ? = inconclusive; . = no result shown. Only some compounds are listed: those with a hit (about 0.5% of all), similar ones and a draw of the others.
SMILES,phage Ecoli inh,AddAB inh,Tat export inh,E coli growth-1,E coli growth-2,AddAB conf,RecBCD counter,bact viab count
CCc1ccc(NC(=O)CSc2ccc(-c3ccccn3)nn2)cc1,10.0,12.8*,-13.3,14.9*,0.636,8.9,9.3*,7.7
Cc1cc(C(=O)N/N=C/c2ccc([N+](=O)[O-])o2)c(C)o1,6.3,12.7*,-12.4,8.7,.,97.8*,7.9*,17.4
O=C(Cn1ccccc1=S)c1ccc(Cl)c(Cl)c1,3.1,7.7,.,3.0,0.624,.,.,.
O=C(CCNC(=O)c1ccco1)Nc1cccc(Br)c1,3.2,14.3*,-7.3,2.2,0.674,6.9,3.5,1.2
CCn1cc(C(=O)O)c(=O)c2cnc(N3CCN(C(=S)Nc4ccccc4C(F)(F)F)CC3)nc21,5.9,98.0*,3.3,94.5*,0.536,48.7*,2.1,23.1
CCCCCCn1cc(C(=O)OCC)c(=O)c2cc(F)c(F)cc21,1.8,3.0,4.9,0.7,0.7,.,.,.
O=C(Nc1nnc(-c2cccs2)o1)c1cccc(F)c1,8.4,15.9*,12.1,4.9,0.354*,9.2,14.4*,6.6
Nc1nonc1C(=O)NCCN=Cc1cc(Cc2ccccc2)cc(Br)c1O,.,18.5*,?,6.6,0.592,19.5*,8.8*,9.0
NS(=O)(=O)c1ccc(NNC(=O)c2ccccc2)cc1,1.9,1.3,-6.9,0.6,0.629,.,.,.
COc1ccc(CNC(=S)NN=Cc2ccncc2)cc1,.,.,.,.,0.702,.,.,.
Cc1cc(C(=O)N/N=C/c2cccs2)n[nH]1,3.3,4.1,0.6,1.1,.,.,.,.
Cc1nc2oc3c(=O)[nH]cnc3c2c2c1COC(C)(C)C2,0.1,30.6*,0.2,-0.5,0.676,-0.7,0.2,-2.9
CCn1cc(C(=O)O)c(=O)c2cc(F)c(NN=Cc3ccccc3[N+](=O)[O-])cc21,.,.,.,.,0.704,.,.,.
Cc1ccc(S(=O)(=O)NN=Cc2ccc(C)o2)cc1,.,.,.,.,0.691,.,.,.
O=[N+]([O-])c1ccc(/C=N\NS(=O)(=O)c2ccc(F)cc2)o1,10.7,92.7*,-9.2,20.1*,.,98.9*,8.0*,53.9*
COc1cccc(/C=N/Nc2cc(-n3nc(C)cc3-c3ccccc3)ncn2)c1O,6.7,18.4*,-6.2,16.9*,.,9.7,8.8*,6.4
Cc1cc(N=Nc2ccccc2C(=O)O)c(C)c(C)c1O,1.5,7.0,-0.8,10.0*,0.725,.,.,.
COc1ccccc1NC(=O)CN(Cc1ccco1)C(=O)c1ccc(=O)[nH]c1,2.4,0.3,-2.5,-0.5,0.691,.,.,.
CN(C)C(=O)/C(=C\c1ccc(-c2cccc([N+](=O)[O-])c2)o1)NC(=O)c1ccccc1,2.8,1.1,0.2,2.1,0.666,.,.,.
Cc1cc(C(F)(F)F)n2ncc(C(=O)O)c2n1,3.6,16.9*,-4.2,6.4,0.758,-1.7,1.3,-0.1
CCCCCNC(=O)c1cn(CC)c2cc(N3CCN(C)CC3)c(F)cc2c1=O,6.7,92.3*,3.9,90.0*,0.047*,100.5*,12.2*,95.9*
COc1cc2c(cc1OC)CN(C(=S)Nc1ccccc1)CC2,-1.1,0.4,1.0,1.8,0.72,.,.,.
Oc1ccc(Cl)cc1CNCc1ccc(Cl)cc1,4.6,3.9,-3.0,0.3,0.614,.,.,.
O=[N+]([O-])c1ccccc1C=NNC1=NS(=O)(=O)c2ccccc21,.,.,.,.,0.693,.,.,.
O=C(NNC(=S)NC(=O)c1ccco1)c1ccc(NC(=O)c2ccccc2)cc1,-0.3,0.6,-8.5,3.4,0.575,.,.,.
Brc1ccc(C=NN2CCN(C3c4ccccc4-c4ccccc43)CC2)s1,.,.,.,.,0.815,.,.,.
Cc1noc(NS(=O)(=O)c2ccc(NC(=O)C(C)(C)C)cc2)c1C,5.0,1.1,-4.7,0.8,0.682,.,.,.
CSC(=S)N/N=C/c1ccc(N(C)C)cc1,2.9,15.5*,5.0,7.1,.,53.4*,7.4*,30.3*
CCC(=O)Nc1ccc(C(=O)NN=Cc2ccccc2[N+](=O)[O-])cc1,.,.,.,.,0.75,.,.,.

# High-throughput results from PubChem BioAssay.
